Sampled rows, rich in hits. Any-hit rate of the full collection: about 4.8%.
hgDAF12 agonist – hgDAF-12 agonism, primary luciferase screen; activation, % at 6.8 µM; HEK293 GAL4-hgDAF12 UAS-luciferase reporter, agonist luminescence; normalized to butyrate control; actives 1.8% (n = 370,000);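 active = activation above a cutoff set at the mean of all screened compounds plus 3 SD, cut at about 10% in these data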
hcDAF12 agonist – activators of H. contortus DAF-12 nuclear receptor. activation, % at 6.8 µM. AID 652067. HEK293 hcDAF-12 lit1-tk-luc reporter, luminescence; 0% DMSO, 100% Δ7-dafachronic acid. actives 1.4% (n = 370,000);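 active = activation above the mean of all tested compounds plus 3 SD, cut at about 5.5% in these data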
DAX1 inh-1 – NR0B1 (DAX1) inhibition; P51843; HEK293 Gal4-DAX1 luciferase reporter, luminescence; inhibition, % at 6.75 µM; AID 504766; actives 0.99% (n = 340,000);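 active = inhibition above the mean over all tested compounds plus 3 SD, cut at about 4.2% in these data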;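 also: inhibition shows as a rise in luminescence from relieved DAX1 repression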
Target sequence (P51843 207-470 limits assumed): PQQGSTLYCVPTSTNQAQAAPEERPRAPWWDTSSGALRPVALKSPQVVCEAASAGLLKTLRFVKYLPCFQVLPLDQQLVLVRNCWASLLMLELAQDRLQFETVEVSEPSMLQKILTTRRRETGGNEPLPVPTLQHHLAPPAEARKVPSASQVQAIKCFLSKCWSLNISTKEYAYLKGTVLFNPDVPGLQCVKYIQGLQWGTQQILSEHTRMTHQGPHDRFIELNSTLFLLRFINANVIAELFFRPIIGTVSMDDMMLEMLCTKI
ssDAF12 agonist – activators of S. stercoralis DAF-12 nuclear receptor; activation, % at 6.8 µM; actives 1% (n = 370,000); AID 652126; HEK293 ssDAF-12/GRIP1 lit1-tk-luc reporter, luminescence; % of 3 µM dafachronic acid response;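 active = activation above the mean over all tested compounds plus 3 SD, cut at about 0.9% in these data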
SMARCA2 activ – increases SMARCA2 function in MMTV reporter cells; MG213 cells, MMTV-luciferase reporter, dexamethasone, overnight; activation, % at 9.1 µM; actives 1% (n = 370,000); AID 652017; in the data active = activation above about 7.8%
DAX1 inh-2 – DAX1 (NR0B1) inhibition, primary screen; actives 1.1% (n = 370,000); HEK293T StAR-luciferase reporter, SF-1/DAX-1 repression relief; inhibition, % at 6.8 µM;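 active = inhibition above the mean over all tested compounds plus 3 SD, cut at about 3.6% in these data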;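 also: higher inhibition means more luminescence from relief of DAX-1 repression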
hgDAF12 ag – hgDAF-12 agonism, confirmation assay | AID 743050 | activation, % at 6.8 µM | HEK293 GAL4-hgDAF12 luciferase reporter, agonist mode; percent of butyrate response | shares compounds with hgDAF12 agonist | actives 80% (n = 3,300);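 active = mean activation over triplicate wells above the hit cutoff derived from the earlier primary screen, cut at about 11% in these data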
LXRb DAF12 ctr – LXR-beta agonism as DAF-12 counter-screen. AID 743051. HEK293 Gal4-LXR luciferase reporter, 24 h. shares compounds with hgDAF12 agonist. 3,300 tested, under 10 active. activation, % at 6.8 µM;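 active = mean activation of the triplicate above a set limit carried over from the primary screen, none filed active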
Numbers stand for hits; n = inactive; x = not tested or not shown.

SMILES	hgDAF12 agonist	hcDAF12 agonist	DAX1 inh-1	ssDAF12 agonist	SMARCA2 activ	DAX1 inh-2	hgDAF12 ag	LXRb DAF12 ctr
CS(=O)(=O)N1N=C(c2cccs2)CC1c1ccccc1 (configuration not stated)	n	n	n	n	n	n	x	x
CC(=O)c1cc(-c2cnn(Cc3ccccc3)c2)c(=O)n2c1CCC2	n	n	x	n	n	n	x	x
NC(=S)N1OC[C@@H]2COc3ccc4ccccc4c3[C@@H]21	21	n	n	n	n	n	n	n
CC1CCCCN1C(=O)c1ccc(CNC(=O)c2cccc(Br)c2)cc1 (configuration not stated)	n	n	x	n	n	n	x	x
c1ccc(-c2csc(NC3CCCCC3)n2)cc1	20	n	n	n	n	n	25	n
CC(=O)c1cccc(NC(=O)c2ccc3ccccc3c2)c1	19	n	n	n	n	n	17	n
COc1cccc(C(=O)N2CCC[C@@H]2C(=O)N2CCC[C@H]2C(=O)NCc2ccccc2)c1	n	n	x	n	n	n	x	x
COC(=O)c1cc(-c2c(C)noc2C)c(=O)n2c1CCC2	n	n	x	n	n	n	x	x
Cc1cccc(C(=O)NNC(=O)c2ccccc2C)c1	n	n	n	n	n	n	x	x
O=C(NCc1ccccc1)c1noc2c1CCCC2	n	n	n	n	n	n	x	x
Cc1ccccc1-c1ccc2c(c1)[C@@H]1C[C@H]3[C@@H](CN1CC2)[C@H](C)OC(c1ccccc1)N3C (some centres not stated)	n	n	x	n	n	n	x	x
c1ccc2[nH]c(NCc3ccc4c(c3)OCO4)nc2c1	14	n	n	n	n	n	n	n
O=C(O)C(=O)Nc1nc(-c2ccc3c(c2)OCCO3)cs1	n	n	n	n	n	n	x	x
COc1ccc(-n2c(COc3ccccc3)nnc2SCC(=O)Nc2ccc3c(c2)OCCO3)cc1	n	n	x	n	n	n	x	x
O=C(Nc1ccc(-c2cn3ccsc3n2)cc1)C1CCCC1	16	n	n	n	n	n	18	n
CC[C@@H]1/C(=C/c2ccccc2)N2C(=O)C[C@@H](c3ccccc3)N=C2N1Cc1ccc(OC)cc1OC	n	n	x	n	x	x	x	x
CC(C)(C)OC(=O)N1CCC(N[C@@H](Cc2ccccc2)C(=O)NCCc2c[nH]c3ccccc23)(C(=O)NC2CCCCC2)CC1	n	n	x	n	x	x	x	x
CC(=O)COc1ccc2cc(-c3ccccc3)c(=O)oc2c1	17	6.2	n	n	n	n	17	n
CCN(CC)CC(O)CNc1ccnc2c(Cl)ccc(Cl)c12 (configuration not stated)	13	n	n	n	n	n	n	n
COc1cc(/C=N/O)ccc1OCc1ccc(C(=O)O)cc1	13	n	n	n	n	n	16	n
O=C(Nc1ccc(Br)cc1)c1ccc2ncsc2c1	19	n	n	1.0	n	n	15	n
O=C(Nc1ccc(Nc2ccccc2)cc1)N1CCOCC1	n	n	n	n	n	n	x	x
Nc1cc(Cl)ccc1Oc1ccc2ccccc2c1	22	n	n	n	n	n	n	n
N#CCCCc1cn(-c2nc3ccccc3s2)nn1	14	n	x	n	n	4.0	13	n
COc1ccc(NC(=S)N/C(=N/CS(=O)(=O)c2ccccc2)c2ccccc2)cc1	14	n	n	n	n	n	n	n
SMILES	hgDAF12 agonist	hcDAF12 agonist	DAX1 inh-1	ssDAF12 agonist	SMARCA2 activ	DAX1 inh-2	hgDAF12 ag	LXRb DAF12 ctr
CCOC(=O)Cn1cc(/C=N/NC(=O)c2ccc(C#N)cc2F)c2ccccc21	n	n	n	n	n	n	x	x
O=C1c2ccccc2C(=O)N1CCc1c[nH]c2ccccc12	19	n	13	n	n	3.6	13	n
CCC(CC)c1nnc(NC(=O)C2COc3ccccc3O2)s1 (configuration not stated)	14	n	n	n	n	n	n	n
O=C(NN=C1C2CC3CC1CC(Cl)(C3)C2)c1cccs1	27	6.3	5.0	n	n	4.0	n	n
Nc1c(-c2ccc(Cl)cc2)cnc2c(-c3ccccc3)cnn12	14	n	7.8	n	7.9	n	12	n
COC(=O)C1CN(Cc2cn(Cc3ccc(Cl)cc3)nn2)CCS(=O)(=O)N1Cc1ccccc1 (configuration not stated)	n	n	x	n	n	n	x	x
COc1ccc(/C=N/NS(=O)(=O)c2ccc(C)cc2)cc1OC(=O)c1ccccc1	n	n	n	n	n	n	x	x
COc1ccc(Cc2c(C(C)(C)C)nc3ccc(C)cn23)c(C)c1	n	n	x	n	n	n	x	x
COc1ccc([C@@H]2CC=C(C(=O)O)[C@H](c3ccc(C)cc3)N2S(=O)(=O)c2ccc(C)cc2)cc1OC	n	n	n	n	n	n	x	x
COc1ccc(C(Nc2ccccn2)c2c(NC(=O)c3ccco3)sc(C)c2C)cc1 (configuration not stated)	n	n	n	n	n	n	x	x
Cc1ccsc1/C=c1\sc2ncnn2c1=O	14	n	n	n	n	n	n	n
O=C(OCCCCSc1nnc(-c2cccc3ccccc23)o1)c1ccc(F)cc1	n	n	x	n	x	x	x	x
Cc1cc(C)cc(NC(=O)C2(c3cccs3)CCOCC2)c1	n	n	n	n	n	n	x	x
COc1ccc2nc(NC(=O)CSc3nnc(N)s3)sc2c1	n	n	n	n	n	n	x	x
O=C1CCCCCN1CP(=O)(O)CCc1ccccc1	n	n	n	n	n	n	x	x
CSc1nc(N)nc(N(C)C)n1	n	n	n	n	n	n	x	x
C[C@H]1C(c2ccccc2F)O[C@]2(C[C@H](O)c3ccccc3O2)C[C@@H]1O (some centres not stated)	n	n	x	n	n	n	x	x
O=c1[nH]cnc2cc(-c3ccccc3)sc12	13	n	n	n	n	n	11	n
C=CCN1C(=O)[C@@H](CC(=O)NCc2ccc(C)o2)[C@]2(C(=O)OCC)CCCCC/C=C/12	n	n	x	n	n	n	x	x
Fc1cccc2sc(Nc3nc4cc5c(cc4s3)OCO5)nc12	16	6.3	n	1.1	n	n	14	n
CN=c1scc(-c2ccccc2F)n1/N=C/c1ccc[nH]1	n	n	n	n	n	n	x	x
O=C(CSc1ccccc1)Nc1nccs1	n	n	n	n	n	n	x	x
Cc1cccc2c1-c1sc(C(=O)Nc3nccs3)cc1CO2	19	n	n	n	n	n	14	n
COC(=O)[C@]12C[C@H](CC(=O)N3CCOCC3)C(=O)N(Cc3ccc(Cl)cc3Cl)C1=C[C@H](C1CCCC1)O[C@@H]2C	n	n	x	n	n	n	x	x
Cc1cccc(NC(=O)NN(C(=O)c2ccccc2Cl)C(C)(C)C)c1	13	n	x	n	n	n	n	n

Screens deposited in PubChem BioAssay by The Scripps Research Institute Molecular Screening Center.
